Data as given in PubChem BioAssay (EPA / NIEHS).
Inconclusive results are not listed. The source made the active and inactive calls. How the source made its calls, unless noted: active means hit-call score of the fitted dose curve at least 0.9, where 1 is the maximum; inconclusive means response in the unintended direction; inactive means score below 0.9.

What was measured:
THRB (gene 7068) = THRB (gene 7068) (UniProt P10828); experiment: TOX21_TRB_BLA_Agonist_Followup_ratio: Tox21 Thyroid Hormone Receptor beta Agonism Beta-lactamase (BLA) Follow-Up Assay, Ratio (AID 2283954)
Chain of THRB (gene 7068) (P10828 whole entry, looked up, the tested form may be a part): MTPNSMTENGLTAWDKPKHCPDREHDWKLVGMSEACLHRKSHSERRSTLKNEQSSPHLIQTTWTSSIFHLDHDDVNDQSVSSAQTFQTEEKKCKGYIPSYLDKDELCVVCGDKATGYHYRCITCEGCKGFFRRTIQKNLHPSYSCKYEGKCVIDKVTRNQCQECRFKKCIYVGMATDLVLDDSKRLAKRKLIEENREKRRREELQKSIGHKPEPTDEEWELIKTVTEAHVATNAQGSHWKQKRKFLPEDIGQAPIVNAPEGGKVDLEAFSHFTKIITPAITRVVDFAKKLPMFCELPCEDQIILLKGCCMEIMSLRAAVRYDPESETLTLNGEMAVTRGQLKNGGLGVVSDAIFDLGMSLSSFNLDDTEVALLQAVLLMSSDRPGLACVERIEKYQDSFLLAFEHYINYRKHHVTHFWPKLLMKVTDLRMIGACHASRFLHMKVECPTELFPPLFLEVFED
From the text: The GeneBLAzer TRb-UAS-bla HEK293T assay kit for human TRb (ThermoFisherScientific Catalog No. K1684) was used as a secondary assay for specificity (TRb-bla). This assay contained the ligand-binding domain (LBD) of the human TRb fused to the DNA-binding domain of GAL4 stably integrated in the GeneBLAzer UAS-bla HEK293Tcell line. The reporter gene, b-lactamase, is under the transcriptional control of a UAS that binds the GAL4 DNA-binding domain. A cell viability assay was run in parallel for these cells as well using the CellTiter-Glo viability assay kit.TOX21_TRB_BLA_Agonist_Followup_ratio is an assay readout measuring reporter gene via receptor activity and designed using inducible reporter (beta lactamase induction) detected with GAL4 b-lactamase reporter gene. The signal is derived from the ratio of cleaved (ch2) to uncleaved (ch1) reporter gene substrate used as the measure of target activity.Data from the assay component TOX21_TRB_BLA_Agonist_Followup_ratio was analyzed into 1 assay endpoint. This assay endpoint, TOX21_TRB_BLA_Agonist_Followup_ratio, was analyzed in the positive analysis fitting direction relative to DMSO as the negative control and baseline of activity. […] Furthermore, this assay endpoint can be referred to as a primary readout, because this assay has produced multiple assay endpoints and this ratio serves a reporter gene function to understand target activity. […]

[1] = target: Nucleoli Translocation, AR (gene 367) (UniProt P10275); experiment: UPITT_HCI_U2OS_AR_TIF2_Nucleoli_Antagonist: University of Pittsburgh U2OS Androgen Receptor-Transcriptional Intermediary Factor 2 (AR-TIF2) Antagonism High Content Imaging Assay for Nucleoli Translocation (AID 2283997)
Chain of Nucleoli Translocation, AR (gene 367) (P10275 whole entry, looked up, the tested form may be a part): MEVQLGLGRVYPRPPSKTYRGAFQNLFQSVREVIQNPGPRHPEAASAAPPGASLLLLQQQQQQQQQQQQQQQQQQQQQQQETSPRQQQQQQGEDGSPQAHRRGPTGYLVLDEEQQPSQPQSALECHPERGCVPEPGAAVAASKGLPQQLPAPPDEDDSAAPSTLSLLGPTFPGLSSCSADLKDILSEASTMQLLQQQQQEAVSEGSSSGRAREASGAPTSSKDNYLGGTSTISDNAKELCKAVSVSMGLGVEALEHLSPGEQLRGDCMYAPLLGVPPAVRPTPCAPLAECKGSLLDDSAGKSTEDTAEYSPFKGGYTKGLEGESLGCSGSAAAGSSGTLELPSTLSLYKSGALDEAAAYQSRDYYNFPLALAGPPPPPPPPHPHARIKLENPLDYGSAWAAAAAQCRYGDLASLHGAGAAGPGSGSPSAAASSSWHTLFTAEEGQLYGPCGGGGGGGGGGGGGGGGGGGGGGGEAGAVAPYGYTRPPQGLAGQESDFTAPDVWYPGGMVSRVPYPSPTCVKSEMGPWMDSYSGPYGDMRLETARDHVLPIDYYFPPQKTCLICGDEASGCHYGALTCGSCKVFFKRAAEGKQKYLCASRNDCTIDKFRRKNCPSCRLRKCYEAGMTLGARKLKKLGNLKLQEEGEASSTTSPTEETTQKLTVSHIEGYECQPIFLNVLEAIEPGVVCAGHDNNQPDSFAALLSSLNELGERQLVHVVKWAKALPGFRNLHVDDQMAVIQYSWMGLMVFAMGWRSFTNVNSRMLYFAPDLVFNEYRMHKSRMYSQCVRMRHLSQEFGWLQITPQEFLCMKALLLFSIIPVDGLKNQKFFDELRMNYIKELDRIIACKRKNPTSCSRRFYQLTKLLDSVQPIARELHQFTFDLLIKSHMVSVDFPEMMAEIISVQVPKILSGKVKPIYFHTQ
Outline: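 Compounds are added at 20 uM final concentration in 0.2% DMSO to U2OS cells carrying AR-RFP and TIF2-GFP fusions. Nucleolar AR-RFP fluorescence is then quantified by automated imaging. Antagonism is fitted positively against DHT baseline.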

[2] = target: Nucleoli Translocation, AR (gene 367) (UniProt P10275); experiment: UPITT_HCI_U2OS_AR_TIF2_Nucleoli_Agonist: University of Pittsburgh U2OS Androgen Receptor-Transcriptional Intermediary Factor 2 (AR-TIF2) Agonism High Content Imaging Assay for Nucleoli Translocation (AID 2283998)
Outline: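 Readout is red (AR-RFP) fluorescence localized to nucleoli, measured by high-content imaging and analysed for increase relative to DMSO. Compound series spanned 0.195 to 50 uM final in 0.5% DMSO.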

[3] = target: Ratio of Nucleoli Translocation and Cytoplasm, AR (gene 367) (UniProt P10275); experiment: UPITT_HCI_U2OS_AR_TIF2_Nucleoli_Cytoplasm_Ratio_Antagonist: University of Pittsburgh U2OS Androgen Receptor-Transcriptional Intermediary Factor 2 (AR-TIF2) Antagonism High Content Imaging Assay for Ratio of Nucleoli Translocation and Cytoplasm (AID 2283999);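 further: antagonists lower the DHT-driven ratio of nucleolar to cytoplasmic red signal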
Chain of Ratio of Nucleoli Translocation and Cytoplasm, AR (gene 367) (P10275 whole entry, looked up): as the sequence (P10275 whole entry, looked up, the tested form may be a part) above
Outline: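 Read-out is the ratio of nucleolar to cytoplasmic AR-RFP fluorescence, imaged by high-content microscopy in U2OS cells coexpressing TIF2-GFP. Single-point 20 uM screen, triplicate confirmation, then 0.195–50 uM dose response; activity referenced to DHT baseline.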

[4] = target: Ratio of Nucleoli Translocation and Cytoplasm, AR (gene 367) (UniProt P10275); experiment: UPITT_HCI_U2OS_AR_TIF2_Nucleoli_Cytoplasm_Ratio_Agonist: University of Pittsburgh U2OS Androgen Receptor-Transcriptional Intermediary Factor 2 (AR-TIF2) Agonism High Content Imaging Assay for Ratio of Nucleoli Translocation and Cytoplasm (AID 2284000);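 further: hits raise the red nucleolar to cytoplasm ratio above vehicle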
Outline: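 Human osteosarcoma U2OS line, AR-RFP plus TIF2-GFP; compounds 0.195–50 uM final, 0.5% DMSO. Readout: nucleolar/cytoplasmic RFP ratio by HCI, positive direction vs DMSO baseline.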

[5] = CCTE_Shafer_MEA_acute_spike_number: CCTE's Neural Acute Assay for Total Number of Spikes, Shafer Lab (AID 2284008; active means hit-call score of the fitted dose curve at least 0.9, where 1 is the maximum; inactive means score below 0.9;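 on AC50: curve fitted for decrease in spike count so AC50 reflects inhibitors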)
Outline: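 Read-out is the total spike count over 40 min, expressed as percent change from each well's own pre-treatment baseline and fitted in the loss direction against DMSO. Rat cortical neurons were exposed at 0.03-40 uM on DIV 13 or 15.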

[6] = CCTE_Shafer_MEA_acute_firing_rate_mean: CCTE's Neural Acute Assay for Mean Firing Rate, Shafer Lab (AID 2284009; active means hit-call score of the fitted dose curve at least 0.9, where 1 is the maximum; inactive means score below 0.9;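 further: analyzed for loss of signal so actives lower firing rate relative to DMSO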)
Outline: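 Rat cortical neuron cultures matured to DIV 13 or 15, equilibrated 20 min at 37 C, then recorded 40 min for baseline. Compound (0.03-40 uM) added and a further 40 min recorded; percent change in mean firing rate calculated per well.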

DIO1 (gene 1733) = experiment: CCTE_GLTED_hDIO1: CCTE's human Deiodinase 1 (DIO1) Inhibition Assay, Great Lakes Toxicology and Ecology Division (GLTED) Lab (AID 2283987);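 further: isolated human DIO1 enzyme in a cell-free setup rather than cells; enzyme activity read as free iodide liberated from substrate via Sandell-Kolthoff colorimetry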
Outline: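 Inhibition of human deiodinase 1 is scored as reduced iodide liberation after a 3 h enzyme–chemical incubation, detected colorimetrically by the Sandell-Kolthoff reaction against DMSO controls.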

## CCCCCCC(O)CO (configuration not stated)
THRB (gene 7068)
  outcome: inactive

## NC(CO)(CO)CO
THRB (gene 7068)
  outcome: inactive

## Oc1ccc(Cl)cc1Cc1cc(Cl)ccc1O
[1]
  AC50: 12.1 µM (active)
[2]
  AC50: 1.77 µM (active)
[3]
  AC50: 16.3 µM (active)
[4]
  outcome: inactive

## CCOC(=O)c1ccccc1C(=C1C=C(Br)C(=O)C(Br)=C1)c1cc(Br)c(O)c(Br)c1
[5]
  outcome: inactive
[6]
  outcome: inactive

## O=S(=O)(O)c1ccccc1C=Cc1ccc(-c2ccc(C=Cc3ccccc3S(=O)(=O)O)cc2)cc1
DIO1 (gene 1733)
  AC50: 100 µM (active)

## O=C(c1ccc(O)cc1)c1ccc(O)cc1O
[5]
  outcome: inactive
[6]
  outcome: inactive

## CC(C)c1ccc2cc(C(C)C)ccc2c1
[1]
  outcome: inactive
[3]
  outcome: inactive
[4]
  outcome: inactive

## C=C[Si](OC(C)=O)(OC(C)=O)OC(C)=O
[5]
  outcome: inactive
[6]
  outcome: inactive

## CC(C)=CCC[C@H](C)CCO
[1]
  outcome: inactive
[2]
  outcome: inactive
[3]
  outcome: inactive
[4]
  outcome: inactive

## Cc1ccc(N/N=c2\c(=O)cc/c(=N/Nc3ccc(S(=O)(=O)O)cc3)c2=O)c(C)c1
DIO1 (gene 1733)
  AC50: 46.6 µM (active)

## CCCCC(CC)COC(=O)c1ccccc1O (configuration not stated)
[5]
  outcome: inactive
[6]
  outcome: inactive

## O=C1CCCN1CCO
[5]
  outcome: inactive
[6]
  outcome: inactive

## Nc1ccc(N)c(Cl)c1
[5]
  outcome: inactive
[6]
  outcome: inactive

## CCCCC/C=C\CCC=O
[1]
  outcome: inactive
[2]
  outcome: inactive
[4]
  outcome: inactive

## CO[Si](OC)(OC)c1ccccc1
[5]
  outcome: inactive
[6]
  outcome: inactive

## CC(C)(Oc1ccc(C2CC2(Cl)Cl)cc1)C(=O)O (configuration not stated)
[1]
  outcome: inactive
[2]
  outcome: inactive
[3]
  outcome: inactive
[4]
  outcome: inactive

## CC(CC=O)CCCC(C)(C)O (configuration not stated)
[1]
  outcome: inactive
[2]
  outcome: inactive
[3]
  outcome: inactive
[4]
  outcome: inactive

## Nc1ncn([C@@H]2O[C@H](CO)[C@@H](O)[C@H]2O)c(=O)n1
[5]
  AC50: 7.65 nM (active)
[6]
  AC50: 7.63 nM (active)
